# Experimental data: PubChem BioAssay (EPA / NIEHS)
# Records with an inconclusive call do not appear. Calls of active or inactive are those of the source. How the source made its calls: active means hit-call score of the fitted dose curve at least 0.9, where 1 is the maximum; inconclusive means response in the unintended direction; inactive means score below 0.9.
# Experiment: ACEA_ER_AUC_viability: ACEA Biosciences xCELLigence Real-Time Cell Analysis on Estrogen Receptor Agonism for Viability (AID 2283782);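 further: hit means loss of impedance signal meaning reduced cell growth or viability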
# In short: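 Viability endpoint: reduced impedance area under the curve relative to DMSO, recorded by real-time electrode sensing over ~80 h of continuous exposure. Duplicate plates of T47D in hormone-depleted medium; eight concentrations, 1:4 dilutions, 100 uM maximum.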
Compound,outcome,AC50
O=C(O)CCC(=O)O,inactive,
CC1=NN(c2ccc(S(=O)(=O)O)cc2)C(=O)C1N=Nc1ccccc1 (centres undefined),inactive,
CCCCC1CCC(=O)O1 (centres undefined),,60.6 µM (active)
COC(OC)(C(=O)c1ccccc1)c1ccccc1,,64 µM (active)
CCOC(=O)C1=NOC(c2ccccc2)(c2ccccc2)C1,inactive,
C1CNCCN1,inactive,
CCCCCCCCCCCC(=O)N(C)CC(=O)O,inactive,
C=CCCCCCCCCO,,50 µM (active)
CCC(C)C(=O)OCCc1ccccc1 (centres undefined),inactive,
CC(C)CO,inactive,
C=C[Si](OCCOC)(OCCOC)OCCOC,inactive,
CC/C=C\CCOC(=O)c1ccccc1O,,72.7 µM (active)
c1ccc2cnccc2c1,inactive,
O=C1CCCCC1C1CCCCC1 (centres undefined),inactive,
COc1ccc(C(=O)/C(Br)=C\C(=O)O)cc1,,29.2 µM (active)
CN1CCN(C)CC1,inactive,
CC=C(C)C=CC=C(C)C,,50 µM (active)
CC(C)(CO)C(O)C(=O)NCCCO (centres undefined),inactive,
CCC1(C)C(=O)N(Cl)C(=O)N1Cl (centres undefined),,81.4 µM (active)
CC(=O)C(C)C,inactive,
CCOC(=O)[C@H](O)[C@@H](O)C(=O)OCC,,50 µM (active)
Cc1noc(NS(=O)(=O)c2ccc(N)cc2)c1C,inactive,
CC(=O)OC1CCCCC1,,40.3 µM (active)
CCCCC(C=O)CC (centres undefined),inactive,
CC1=CP(=O)(c2ccccc2)CC1 (centres undefined),inactive,
CCN1CCCC1=O,inactive,
CC(=O)OCC=C(C)C,inactive,
CC(C)=NNC(N)=S,,82.4 µM (active)
O=C1c2ccccc2C(=O)c2cc(S(=O)(=O)O)ccc21,inactive,
